# Data published in paper PMC8384837, “Expanding the binding specificity for RNA recognition by a PUF domain”.
# Substitutions are numbered along the chain they refer to.
# Columns and labels:
# Experiment in all cases: yeast three-hybrid, YBZ-1, SC-Leu-His + 0.5 mM 3-AT, 4 days
# Details in all cases: tags: N-Gal4 AD-HA kept; label: inside an RPR1-promoter hybrid RNA with tandem MS2 sites; ssRNA
# PUM1 PUF domain R3-RAA = PUM1 PUF domain R3-RAA (Homo sapiens, UniProt Q14671 828-1176, C935R;R936A;Q939A)
# Outline: (§1)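 Repeat regions from input (SC-Leu) and selection (SC-Leu-His + 0.5 mM 3-AT) plates were PCR-amplified and Illumina-sequenced after four days of growth. The cells were strain YBZ-1 with a LexA–MS2 coat fusion and a HIS3 reporter, co-expressing Pumilio-1 PUF domain libraries and matching RNA elements from a centromeric plasmid. The interaction score is the log change in variant frequency from input to selection, taken in log2 with a pseudocount of 1 for absent variants.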
# PUM1 PUF domain R3-CRC = PUM1 PUF domain R3-CRC (Homo sapiens, UniProt Q14671 828-1176, Q939C)
# Outline: as §1
# PUM1 PUF domain R8-SWE = PUM1 PUF domain R8-SWE (Homo sapiens, UniProt Q14671 828-1176, N1122S;Y1123W;Q1126E)
# Outline: as §1
# PUM1 PUF domain R8-NWR = PUM1 PUF domain R8-NWR (Homo sapiens, UniProt Q14671 828-1176, Y1123W;Q1126R)
# Outline: as §1
# [1] = molecular target: T1, PUM1 PUF domain R6-SWD R7-NPG (Homo sapiens, UniProt Q14671 828-1176, N1043S;Y1044W;Q1047D;S1079N;N1080P;E1083G)
# T1 sequence: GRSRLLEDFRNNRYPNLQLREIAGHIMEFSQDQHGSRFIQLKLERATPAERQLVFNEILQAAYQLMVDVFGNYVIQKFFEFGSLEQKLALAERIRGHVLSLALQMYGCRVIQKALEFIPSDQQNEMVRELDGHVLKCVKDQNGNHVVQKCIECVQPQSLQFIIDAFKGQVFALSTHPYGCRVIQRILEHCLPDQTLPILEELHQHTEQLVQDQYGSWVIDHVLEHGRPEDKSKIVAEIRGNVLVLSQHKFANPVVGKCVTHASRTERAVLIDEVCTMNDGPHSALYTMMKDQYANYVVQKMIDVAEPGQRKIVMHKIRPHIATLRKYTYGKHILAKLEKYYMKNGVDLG
# Outline: as §1
# PUM1 PUF domain R5-GKH = PUM1 PUF domain R5-GKH (Homo sapiens, UniProt Q14671 828-1176, C1007G;R1008K;Q1011H)
# Outline: as §1
# PUM1 PUF domain R5-RYT = PUM1 PUF domain R5-RYT (Homo sapiens, UniProt Q14671 828-1176, C1007R;R1008Y;Q1011T)
# Outline: as §1
# PUM1 PUF domain R5-NDG = PUM1 PUF domain R5-NDG (Homo sapiens, UniProt Q14671 828-1176, C1007N;R1008D;Q1011G)
# Outline: as §1
# PUM1 PUF domain R4-VPS = PUM1 PUF domain R4-VPS (Homo sapiens, UniProt Q14671 828-1176, N971V;H972P;Q975S)
# Outline: as §1
# PUM1 PUF domain R4-SNS = PUM1 PUF domain R4-SNS (Homo sapiens, UniProt Q14671 828-1176, N971S;H972N;Q975S)
# Outline: as §1
# PUM1 PUF domain R6-VWS = molecular target: T2, PUM1 PUF domain R6-VWS (Homo sapiens, UniProt Q14671 828-1176, N1043V;Y1044W;Q1047S)
# T2 sequence: T1 sequence with S216V, D220S, N252S, P253N, G256E
# Outline: as §1
# PUM1 PUF domain R5-KHI = PUM1 PUF domain R5-KHI (Homo sapiens, UniProt Q14671 828-1176, C1007K;R1008H;Q1011I)
# Outline: as §1
# PUM1 PUF domain R6-MYL = molecular target: T3, PUM1 PUF domain R6-MYL (Homo sapiens, UniProt Q14671 828-1176, N1043M;Q1047L)
# T3 sequence: T1 sequence with S216M, W217Y, D220L, N252S, P253N, G256E
# Outline: as §1
# PUM1 PUF domain R4-LHW = PUM1 PUF domain R4-LHW (Homo sapiens, UniProt Q14671 828-1176, N971L;Q975W)
# Outline: as §1
# PUM1 PUF domain R6-KFS = molecular target: T4, PUM1 PUF domain R6-KFS (Homo sapiens, UniProt Q14671 828-1176, N1043K;Y1044F;Q1047S)
# T4 sequence: T1 sequence with S216K, W217F, D220S, N252S, P253N, G256E
# Outline: as §1
# PUM1 PUF domain R6-LWK = molecular target: T5, PUM1 PUF domain R6-LWK (Homo sapiens, UniProt Q14671 828-1176, N1043L;Y1044W;Q1047K)
# T5 sequence: T1 sequence with S216L, D220K, N252S, P253N, G256E
# Outline: as §1
# PUM1 PUF domain R5-NAR = PUM1 PUF domain R5-NAR (Homo sapiens, UniProt Q14671 828-1176, C1007N;R1008A;Q1011R)
# Outline: as §1
# PUM1 PUF domain R5-KTC = PUM1 PUF domain R5-KTC (Homo sapiens, UniProt Q14671 828-1176, C1007K;R1008T;Q1011C)
# Outline: as §1
# PUM1 PUF domain R4-EHA = PUM1 PUF domain R4-EHA (Homo sapiens, UniProt Q14671 828-1176, N971E;Q975A)
# Outline: as §1
# PUM1 PUF domain R4-VCA = PUM1 PUF domain R4-VCA (Homo sapiens, UniProt Q14671 828-1176, N971V;H972C;Q975A)
# Outline: as §1
sequence,measurement,setting,value
GGCUAGAACUAGUGGAUCCCCCGGCGCCCGGCGGCUCGAGCCCGGGUAAGUGUAAUUAGUCUGCAUGCCGCCGGGCGCCAUGCCUGCAGGUCGACUCUAGAAAACAUG,binding signal,PUM1 PUF domain R3-RAA,3.66 log2 enrichment (interaction score)
same,binding signal,PUM1 PUF domain R3-CRC,2.22 log2 enrichment (interaction score)
GGCUAGAACUAGUGGAUCCCCCGGCGCCCGGCGGCUCGAGCCCGGGUAAGCGUAAAUAGUCUGCAUGCCGCCGGGCGCCAUGCCUGCAGGUCGACUCUAGAAAACAUG,binding signal,PUM1 PUF domain R8-SWE,2.43 log2 enrichment (interaction score)
same,binding signal,PUM1 PUF domain R8-NWR,3.79 log2 enrichment (interaction score)
GGCUAGAACUAGUGGAUCCCCCGGCGCCCGGCGGCUCGAGCCCGGGUAAGUUGAAAUAGUCUGCAUGCCGCCGGGCGCCAUGCCUGCAGGUCGACUCUAGAAAACAUG,binding signal,[1],5.9 log2 enrichment (interaction score)
GGCUAGAACUAGUGGAUCCCCCGGCGCCCGGCGGCUCGAGCCCGGGUAAGUGUUAAUAGUCUGCAUGCCGCCGGGCGCCAUGCCUGCAGGUCGACUCUAGAAAACAUG,binding signal,PUM1 PUF domain R5-GKH,3.15 log2 enrichment (interaction score)
same,binding signal,PUM1 PUF domain R5-RYT,3.93 log2 enrichment (interaction score)
same,binding signal,PUM1 PUF domain R5-NDG,3.34 log2 enrichment (interaction score)
GGCUAGAACUAGUGGAUCCCCCGGCGCCCGGCGGCUCGAGCCCGGGUAAGUGUACAUAGUCUGCAUGCCGCCGGGCGCCAUGCCUGCAGGUCGACUCUAGAAAACAUG,binding signal,PUM1 PUF domain R4-VPS,2.28 log2 enrichment (interaction score)
same,binding signal,PUM1 PUF domain R4-SNS,0.99 log2 enrichment (interaction score)
GGCUAGAACUAGUGGAUCCCCCGGCGCCCGGCGGCUCGAGCCCGGGUAAGUGAAAAUAGUCUGCAUGCCGCCGGGCGCCAUGCCUGCAGGUCGACUCUAGAAAACAUG,binding signal,PUM1 PUF domain R6-VWS,7.2 log2 enrichment (interaction score)
GGCUAGAACUAGUGGAUCCCCCGGCGCCCGGCGGCUCGAGCCCGGGUAAGUGUAAGUAGUCUGCAUGCCGCCGGGCGCCAUGCCUGCAGGUCGACUCUAGAAAACAUG,binding signal,PUM1 PUF domain R3-CRC,2.62 log2 enrichment (interaction score)
GGCUAGAACUAGUGGAUCCCCCGGCGCCCGGCGGCUCGAGCCCGGGUAAGUGUGAAUAGUCUGCAUGCCGCCGGGCGCCAUGCCUGCAGGUCGACUCUAGAAAACAUG,binding signal,PUM1 PUF domain R5-KHI,4.47 log2 enrichment (interaction score)
GGCUAGAACUAGUGGAUCCCCCGGCGCCCGGCGGCUCGAGCCCGGGUAAGUGUAAAUAGUCUGCAUGCCGCCGGGCGCCAUGCCUGCAGGUCGACUCUAGAAAACAUG,binding signal,PUM1 PUF domain R5-RYT,1.24 log2 enrichment (interaction score)
same,binding signal,PUM1 PUF domain R6-MYL,4.67 log2 enrichment (interaction score)
same,binding signal,PUM1 PUF domain R4-LHW,3.75 log2 enrichment (interaction score)
same,binding signal,PUM1 PUF domain R6-KFS,3.11 log2 enrichment (interaction score)
same,binding signal,PUM1 PUF domain R3-CRC,2.51 log2 enrichment (interaction score)
same,binding signal,PUM1 PUF domain R4-VPS,1.66 log2 enrichment (interaction score)
same,binding signal,PUM1 PUF domain R8-NWR,2.23 log2 enrichment (interaction score)
same,binding signal,PUM1 PUF domain R6-LWK,5.88 log2 enrichment (interaction score)
same,binding signal,PUM1 PUF domain R6-VWS,2.66 log2 enrichment (interaction score)
same,binding signal,PUM1 PUF domain R4-SNS,2.68 log2 enrichment (interaction score)
GGCUAGAACUAGUGGAUCCCCCGGCGCCCGGCGGCUCGAGCCCGGGUAAGUGUCAAUAGUCUGCAUGCCGCCGGGCGCCAUGCCUGCAGGUCGACUCUAGAAAACAUG,binding signal,PUM1 PUF domain R5-NAR,4.29 log2 enrichment (interaction score)
same,binding signal,PUM1 PUF domain R5-KTC,4.69 log2 enrichment (interaction score)
GGCUAGAACUAGUGGAUCCCCCGGCGCCCGGCGGCUCGAGCCCGGGUAAGUGUAUAUAGUCUGCAUGCCGCCGGGCGCCAUGCCUGCAGGUCGACUCUAGAAAACAUG,binding signal,PUM1 PUF domain R4-EHA,2.96 log2 enrichment (interaction score)
same,binding signal,PUM1 PUF domain R4-VPS,2.93 log2 enrichment (interaction score)
same,binding signal,PUM1 PUF domain R4-SNS,2.15 log2 enrichment (interaction score)
same,binding signal,PUM1 PUF domain R4-VCA,2.82 log2 enrichment (interaction score)
